# G9a inh – inhibitors of human histone lysine methyltransferase G9a. Q96KQ7. G9a H3K9 monomethylation, AlphaScreen, 2 h. Potency, µM (highest dose often 102 µM), for inactives: top-dose activity, negative = inhibition, usual class: inhibitors. 350,000 compounds, 8.8% hits. AID 504332; note: % is set by controls: 0 for no effect and ±100 for the full control effect; nearly all actives have a fitted effect of over 75% in size
# Target sequence (Q96KQ7 913-1193 limits assumed): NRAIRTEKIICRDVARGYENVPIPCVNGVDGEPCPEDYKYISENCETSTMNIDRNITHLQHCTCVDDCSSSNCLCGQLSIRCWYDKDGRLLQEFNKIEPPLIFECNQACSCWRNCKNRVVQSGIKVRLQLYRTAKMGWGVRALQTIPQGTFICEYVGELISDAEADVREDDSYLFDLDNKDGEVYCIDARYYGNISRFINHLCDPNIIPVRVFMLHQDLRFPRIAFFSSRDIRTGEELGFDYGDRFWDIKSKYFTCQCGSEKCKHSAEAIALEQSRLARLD
#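 Quantitative HTS format: methyltransferase activity on a biotin-tagged H3K9 peptide is measured by AlphaScreen, using a rabbit anti-monomethyl-H3K9 antibody with streptavidin donor and anti-IgG acceptor beads. Final levels are 20 nM enzyme, 500 nM peptide, 20 uM SAM; 2 h RT.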
# BAZ2B inh – inhibitors of human BAZ2B bromodomain; AID 504333; Potency, µM (titrated, usually from 114 µM), without a hit: at the top dose activity change, negative = inhibition, most hits filed as inhibitors; Q9UIF8; 360,000 compounds, 4.4% hits; AlphaScreen BAZ2B-H3K14Ac peptide displacement; note: % is set by controls: 0 for no effect and ±100 for the full control effect; nearly all actives have a fitted effect of over 60% in size
#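 BAZ2B 50 nM plus b-H3(5-23)K14Ac 50 nM, PBS pH 7.4/0.01% Tween-20, 30 min RT; compound added (max 110 uM), 30 min RT; streptavidin donor/Ni-chelate acceptor beads 10 ug/mL final, 20 min dark; AlphaScreen read.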
# Sfp inh – blocks B. subtilis Sfp PPTase activity; Biochemical Sfp PPTase activity, qHTS; Potency, µM, for the others: largest response in the series, negative = inhibition, actives largely listed as inhibitors; 310,000 compounds, 3.5% hits;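 note: the enzyme is Sfp with the accession as filed and its product quenches rhodamine fluorescence; 0% = enzyme reaction without inhibitor and -100% = no enzyme wells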
#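 Fluorescence-quenching assay: 15 nM Sfp-PPTase preincubated 15 min at room temperature with compound, then 5 uM rhodamine-CoA and 12.5 uM BHQ-2-labelled YbbR peptide added. Fluorescence (ex 525/em 598 nm) read at start and after 30 min; difference gives rate.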
# PLK1 PBD inh – inhibitors of human PLK1 polo-box domain binding; P53350; Plk1 PBD binding of FITC phosphopeptide, fluorescence polarization; Potency, µM, for the others: max response, negative = inhibition, usual class: inhibitors; 360,000 compounds, 2.8% hits; AID 720504; note: series mostly up to about 57 µM; % is set by controls: 0 for no effect and ±100 for the full control effect; nearly all actives have a fitted effect of over 65% in size
# JMJD2A Tudor – JMJD2A Tudor domain (human) inhibition; O75164; AlphaScreen JMJD2A-Tudor / H3K4me3 peptide binding; AID 504339; Potency, µM (titrated, usually from 114 µM), inactives show at the highest dose activity change, negative = inhibition, actives largely listed as inhibitors; 390,000 compounds, 4.4% hits; note: % is set by controls: 0 for no effect and ±100 for the full control effect; nearly all actives have a fitted effect of over 50% in size
# HP1b binding inh – blocks HP1-beta chromodomain binding to methylated histone tails | P83916 | AlphaScreen HP1-beta / biotin-H3K9me3 peptide binding | Potency, µM (doses to about 114 µM), without a hit: at the highest dose activity change, negative = inhibition, most hits filed as inhibitors | 390,000 compounds, 0.56% hits; note: nearly all actives have a fitted effect of over 70% in size
# Target sequence (P83916 whole entry, looked up): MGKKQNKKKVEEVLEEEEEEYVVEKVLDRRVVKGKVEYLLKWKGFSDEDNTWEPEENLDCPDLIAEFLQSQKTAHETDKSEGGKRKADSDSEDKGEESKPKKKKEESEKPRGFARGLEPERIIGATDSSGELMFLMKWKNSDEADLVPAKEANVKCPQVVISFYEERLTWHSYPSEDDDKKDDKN
#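 AlphaScreen: HP1-beta (50 nM) preformed 30 min with biotin-H3(1-18)K9me3 peptide (50 nM) in PBS pH 7.4, 0.01% Tween-20. Compound added for 30 min at RT, then streptavidin donor/nickel chelate acceptor beads (10 ug/mL) for 30 min.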
# The depositor's hits bear a star; u = inconclusive; x = no result shown; ! = not confirmed by another sample; [ ] = another dose, or the depositor's remark. Shown are actives, neighbours in structure and some others; about 12% of the full set was active somewhere. Calls come from the whole dose curve; as a rule, active = well fitted curve in the direction sought with a large enough effect; inconclusive = small, poorly fitted or top-dose-only effect, or another doubt; inactive = no such curve, though single readings can be large; an effect the other way counts as inactive or inconclusive. Potency is the fitted concentration of half-maximal effect.
SMILES,G9a inh,BAZ2B inh,Sfp inh,PLK1 PBD inh,JMJD2A Tudor,HP1b binding inh
O=C(O)[C@H]1C[C@@H](CP(=O)(O)O)CCN1,-8%[12.7 µM],x,0%,x,-6%,9%
O=C(O)Cc1sc(-c2ccccc2Cl)nc1-c1ccccc1,-40%,-8%,15%,-8%,1%,18%
O=C(CSc1nnc(CNC(=O)c2ccco2)o1)Nc1ccccc1,-49%,x,8%,-11%,1%,62%
CCOC(=O)NC(=O)CSc1nc(-c2ccc(C)c(C)c2)cn1-c1ccccc1,7.9µM*,35µM*,-14%,-6%,u,u
O=c1[nH]c2ccc(Br)cc2o1,x,x,x,2%,-13%,8%[57 µM]
CN(CC(=O)Nc1ccc(OC(F)(F)F)cc1)C(=O)c1ccccc1SCC(=O)N1CCCC1,x,x,x,-4%,2%,34%
CCCCCCCCCCCCCCCC[N+](C)(C)CC,14µM*!,6%,79µM*,-3%,-8%,17%
CCC(=O)Nc1cc(C(=O)O)ccc1Sc1ccc(C)cc1,u,-12%,12%,-7%,-11%,44%
NS(=O)(=O)c1cc(C(=O)OCC(=O)c2ccc3c(c2)OCCO3)ccc1Cl,24%[12.7 µM],-24%,8%,30µM*,-26%,6%
CCCNc1[nH]c(=O)n(C)c(=O)c1N=O,40µM*,-38%[57.1 µM],8%,-1%,50µM*,0%
Cc1c(C(=O)NCc2cccnc2)sc2nc(-c3ccc(F)cc3)cn12,45µM*,-38%,10%,-5%,-11%,54%
Cc1oc2ncnc(N3CCCCC3)c2c1C(=O)N1CCN(c2cccc(C(F)(F)F)c2)CC1,-35%[59 µM],-11%[57.1 µM],x,x,-29%,-18%
CCOC(=O)CSc1nnc(CCc2nc3ccccc3[nH]2)n1C,11%[12.7 µM],7%,7%,-12%,5%[57.1 µM],50%
CCOC(=O)c1c(NC(=O)c2cc(-c3ccc(Br)cc3)on2)sc(C(C)=O)c1C,-36%[59 µM],-28%,x,x,-17%,11%
O=S(=O)(Nc1cccc(Cl)c1)c1ccc2oc(=S)[nH]c2c1,25µM*,x,11%,34µM*,20µM*,-15%
CC1CC(=O)C(C(C2=C(O)CC(C)CC2=O)c2ccccc2)=C(O)C1 (stereo unspecified),x,x,x,12µM*,-2%,40%
CC(=O)Nc1ccc(NC(=O)CCn2c(=S)oc3ccccc32)cc1,-3%,-14%,17%,-7%,-12%,23%
COc1ccc(-c2nc(-c3ccccc3)nc(N3CCN(C)CC3)c2C#N)cc1,-8%,u,1%,-8%,u,-10%
C=C(CO)C1Cc2cc(C(C)=O)ccc2O1 (stereo unspecified),4%[12.7 µM],79µM*,8%,-5%,u,-19%
Cc1nc(CCNC(=O)CC2C(=O)NCCN2Cc2ccccc2F)sc1C (stereo unspecified),45µM*,-14%,-8%,-27%,1%,-3%
CCN1CCN(S(=O)(=O)c2ccc(Cl)c(C(=O)N(CCc3ccccc3)Cc3ccccc3)c2)CC1,x,x,x,-12%,u,5%
COc1cccc(C(Nc2ccccc2)c2ccc3ccc(C)nc3c2O)c1 (stereo unspecified),x,x,x,-22%,x,x
c1ccc2[nH]c(CCCc3nc4ccccc4[nH]3)nc2c1,56µM*,-6%,16%,-8%,-12%,54%
COCCN(C(=O)CSc1nncn1-c1ccccc1)c1c(N)n(Cc2ccccc2)c(=O)[nH]c1=O,-7%[59 µM],8%,8%,-4%,-5%,3%
NC(N)=NCC(O)CN(c1ccccc1)c1ccccc1 (stereo unspecified),u,-29%,-4%,-9%,u,8%
O=C(CSc1nnc(CCc2ccccc2)n1-c1ccc(Cl)cc1)c1ccccc1,11µM*,-32%,-19%,-1%,-33%,2%

# Assay outcomes: PubChem, National Center for Advancing Translational Sciences (NCATS)
